# Source: article PMC5540273 (PLoS ONE, 2017)
# Key:
# Conditions in all cases: concentration: 1 μM, replicates: in singlicate; n = 1
# TLK2 = system: TLK2
# TNIK = system: TNIK
# TNK1 = system: TNK1
# TNK2 = system: TNK2
# TNNI3K = system: TNNI3K
# TRKA = system: T1, TRKA
# T1 construct: gene NTRK1
# TRKB = system: TRKB
# TRKC = system: T2, TRKC
# T2 construct: gene NTRK3
# TRPM6 = system: TRPM6
# TSSK1B = system: TSSK1B
# 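Also: KINOMEscan kinase panel screen.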
Compound,%Inh (TLK2) [%],%Inh (TNIK) [%],%Inh (TNK1) [%],%Inh (TNK2) [%],%Inh (TNNI3K) [%],%Inh (TRKA) [%],%Inh (TRKB) [%],%Inh (TRKC) [%],%Inh (TRPM6) [%],%Inh (TSSK1B) [%]
CSc1ccc(-c2cc3ncnc(SCC(=O)O)c3s2)cc1,0,3,57,14,0,0,0,0,0,0
N#Cc1c(N2CCOCC2)sc(-c2ccn[nH]2)c1-c1ccc(Cl)cc1,0,0,0,0,0,12,6,8,0,0
c1ccc(-c2n[nH]cc2-c2ccnc3ccccc23)nc1 [GW271431],0,32,10,19,12,35,0,0,29,11
O=C(NCCNc1ccnc(Nc2ccc(F)cc2)n1)c1cc2ccccc2s1 [GSK1379874],0,0,0,7,0,0,4,38,11,0
CCc1ccnc(/C=C/c2n[nH]c3cc(Sc4ccccc4C(=O)NC)ccc23)c1,0,5,48,0,5,56,0,0,4,0
